Assay results from PubChem BioAssay AID1159580 (chemical genetic matrix, 2015).
The campaign covered roughly 5,500 compounds. About 2,000 (36%) were called active. About 18% were inconclusive and are not listed. Some of the results follow. Unmarked numbers belong to inactive results. Cut-off read from the data, not from the text of the source: active = normalized growth mostly below about 0.91 (no sharp cut-off); inconclusive = no clear call, values can overlap the other calls; inactive = mostly above about 0.92.

Assay: chemical genetic growth profiling, strain panel (AID 1159580);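 note: tested at 20 µM; growth read once vehicle control cultures reached saturation at 30 °C; 1 = growth at the plate median or of vehicle wells; lower values mean less growth of the strain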
Conditions: growth OD

Compound: O=c1oc2cc(O)ccc2s1
- normalized growth (S. cerevisiae deletion strains, locus YJR043C, strain POL32, active compounds read low): 0.962
- normalized growth (S. cerevisiae deletion strains, locus YJR075W, strain HOC1, active compounds read low): 0.958
- normalized growth (S. cerevisiae deletion strains, locus YKL009W, strain mrt4, active compounds read low): 0.952
- normalized growth (S. cerevisiae deletion strains, locus YKL068W, active compounds read low): 0.995
- normalized growth (S. cerevisiae deletion strains, locus YKL085W, strain MDH1 (second series), active compounds read low): 0.975
- normalized growth (S. cerevisiae deletion strains, locus YKL085W, strain MDH1, active compounds read low): 0.975
- normalized growth (S. cerevisiae deletion strains, locus YKL160W, strain elf1, active compounds read low): 0.99
- normalized growth (S. cerevisiae deletion strains, locus YKL190W, strain CNB1, active compounds read low): 1
- normalized growth (S. cerevisiae deletion strains, locus YKR001C, strain vps1, active compounds read low): 0.894 (active)
- normalized growth (S. cerevisiae deletion strains, locus YKR026C, strain gcn3, active compounds read low): 1.01
- normalized growth (S. cerevisiae deletion strains, locus YKR091W, strain srl3, active compounds read low): 1.01
- normalized growth (S. cerevisiae deletion strains, locus YLL001W, strain dnm1, active compounds read low): 0.974
- normalized growth (S. cerevisiae deletion strains, locus YLL026W, active compounds read low): 0.99
- normalized growth (S. cerevisiae deletion strains, locus YLL041C, strain sdh2, active compounds read low): 1.02
- normalized growth (S. cerevisiae deletion strains, locus YLR027C, strain aat2, active compounds read low): 0.983
- normalized growth (S. cerevisiae deletion strains, locus YLR039C, strain RIC1, active compounds read low): 0.909
- normalized growth (S. cerevisiae deletion strains, locus YLR058C, strain SHM2, active compounds read low): 0.983
- normalized growth (S. cerevisiae deletion strains, locus YLR102C, strain apc9, active compounds read low): 0.963
- normalized growth (S. cerevisiae deletion strains, locus YLR221C, strain rsa3, active compounds read low): 0.971
- normalized growth (S. cerevisiae deletion strains, locus YLR258W, strain gsy2, active compounds read low): 1
- normalized growth (S. cerevisiae deletion strains, locus YLR262C, strain YPT6 (second series), active compounds read low): 0.965
- normalized growth (S. cerevisiae deletion strains, locus YLR262C, strain YPT6, active compounds read low): 0.981
- normalized growth (S. cerevisiae deletion strains, locus YLR268W, strain sec22, active compounds read low): 0.903
- normalized growth (S. cerevisiae deletion strains, locus YLR320W, strain mms22, active compounds read low): 0.962
- normalized growth (S. cerevisiae deletion strains, locus YLR330W, strain CHS5, active compounds read low): 0.982
- normalized growth (S. cerevisiae deletion strains, locus YLR342W, strain FKS1 (second series), active compounds read low): 0.956
- normalized growth (S. cerevisiae deletion strains, locus YLR342W, strain FKS1, active compounds read low): 1
- normalized growth (S. cerevisiae deletion strains, locus YLR357W, strain rsc2, active compounds read low): 0.995
- normalized growth (S. cerevisiae deletion strains, locus YLR370C, strain arc18, active compounds read low): 0.999
- normalized growth (S. cerevisiae deletion strains, locus YLR371W, strain rom2, active compounds read low): 0.965
- normalized growth (S. cerevisiae deletion strains, locus YLR384C, strain iki3, active compounds read low): 1.02
- normalized growth (S. cerevisiae deletion strains, locus YLR418C, strain cdc73, active compounds read low): 0.929
- normalized growth (S. cerevisiae deletion strains, locus YML016C, strain PPZ1, active compounds read low): 0.98
- normalized growth (S. cerevisiae deletion strains, locus YML032C, strain rad52, active compounds read low): 0.858 (active)
- normalized growth (S. cerevisiae deletion strains, locus YML120C, strain ndi1, active compounds read low): 0.994
- normalized growth (S. cerevisiae deletion strains, locus YML124C, strain tub3, active compounds read low): 0.962
- normalized growth (S. cerevisiae deletion strains, locus YMR058W, strain fet3, active compounds read low): 0.967
- normalized growth (S. cerevisiae deletion strains, locus YMR078C, strain ctf18, active compounds read low): 0.95
- normalized growth (S. cerevisiae deletion strains, locus YMR125W, strain sto1, active compounds read low): 1.12 [resistant] (active)
- normalized growth (S. cerevisiae deletion strains, locus YMR129W, active compounds read low): 1
- normalized growth (S. cerevisiae deletion strains, locus YMR205C, strain PFK2, active compounds read low): 0.969
- normalized growth (S. cerevisiae deletion strains, locus YMR223W, strain ubp8, active compounds read low): 0.96
- normalized growth (S. cerevisiae deletion strains, locus YMR231W, strain pep5, active compounds read low): 1.03
- normalized growth (S. cerevisiae deletion strains, locus YMR263W, strain SAP30, active compounds read low): 0.956
- normalized growth (S. cerevisiae deletion strains, locus YMR307W, strain GAS1, active compounds read low): 0.946
- normalized growth (S. cerevisiae deletion strains, locus YNL067W, strain RPL9B, active compounds read low): 0.926
- normalized growth (S. cerevisiae deletion strains, locus YNL071W, strain lat1, active compounds read low): 1.01
- normalized growth (S. cerevisiae deletion strains, locus YNL128W, strain TEP1, active compounds read low): 0.962
- normalized growth (S. cerevisiae deletion strains, locus YNL153C, strain GIM3, active compounds read low): 0.948
- normalized growth (S. cerevisiae deletion strains, locus YNL209W, strain ssb2, active compounds read low): 1
- normalized growth (S. cerevisiae deletion strains, locus YNL233W, strain BNI4, active compounds read low): 0.955
- normalized growth (S. cerevisiae deletion strains, locus YNL248C, strain rpa49, active compounds read low): 1.04
- normalized growth (S. cerevisiae deletion strains, locus YNL250W, strain rad50, active compounds read low): 0.941
- normalized growth (S. cerevisiae deletion strains, locus YNL271C, strain bni1, active compounds read low): 0.939
- normalized growth (S. cerevisiae deletion strains, locus YNL298W, strain CLA4, active compounds read low): 0.917
- normalized growth (S. cerevisiae deletion strains, locus YNL307C, strain MCK1, active compounds read low): 0.959
- normalized growth (S. cerevisiae deletion strains, locus YNL322C, strain KRE1 (second series), active compounds read low): 1.01
- normalized growth (S. cerevisiae deletion strains, locus YNL322C, strain KRE1, active compounds read low): 0.99
- normalized growth (S. cerevisiae deletion strains, locus YNR049C, strain mso1, active compounds read low): 0.999
- normalized growth (S. cerevisiae deletion strains, locus YNR052C, strain pop2, active compounds read low): 0.966
- normalized growth (S. cerevisiae deletion strains, locus YOL006C, strain TOP1, active compounds read low): 0.908
- normalized growth (S. cerevisiae deletion strains, locus YOL012C, strain htz1): 1.09
- normalized growth (S. cerevisiae deletion strains, locus YOL147C, strain pex11, active compounds read low): 0.964
- normalized growth (S. cerevisiae deletion strains, locus YOR001W, strain rrp6, active compounds read low): 0.994
- normalized growth (S. cerevisiae deletion strains, locus YOR061W, strain CKA2, active compounds read low): 0.984
- normalized growth (S. cerevisiae deletion strains, locus YOR069W, strain VPS5, active compounds read low): 0.984
- normalized growth (S. cerevisiae deletion strains, locus YOR070C, strain gyp1, active compounds read low): 1.01
- normalized growth (S. cerevisiae deletion strains, locus YOR080W, strain dia2, active compounds read low): 1.02
- normalized growth (S. cerevisiae deletion strains, locus YOR083W, strain WHI5, active compounds read low): 0.931
- normalized growth (S. cerevisiae deletion strains, locus YOR106W, strain vam3, active compounds read low): 0.972
- normalized growth (S. cerevisiae deletion strains, locus YOR136W, strain idh2, active compounds read low): 0.972
- normalized growth (S. cerevisiae deletion strains, locus YOR144C, strain elg1, active compounds read low): 0.966
- normalized growth (S. cerevisiae deletion strains, locus YOR184W, strain ser1, active compounds read low): 0.91
- normalized growth (S. cerevisiae deletion strains, locus YOR265W, strain rbl2, active compounds read low): 0.994
- normalized growth (S. cerevisiae deletion strains, locus YOR270C, strain vph1, active compounds read low): 0.943
- normalized growth (S. cerevisiae deletion strains, locus YOR290C, strain snf2, active compounds read low): 0.992
- normalized growth (S. cerevisiae deletion strains, locus YOR316C, strain cot1, active compounds read low): 0.968
- normalized growth (S. cerevisiae deletion strains, locus YPL051W, strain arl3, active compounds read low): 0.999
- normalized growth (S. cerevisiae deletion strains, locus YPL055C, strain LGE1, active compounds read low): 1
- normalized growth (S. cerevisiae deletion strains, locus YPL078C, strain atp4, active compounds read low): 0.987
- normalized growth (S. cerevisiae deletion strains, locus YPL106C, strain sse1, active compounds read low): 1.02
- normalized growth (S. cerevisiae deletion strains, locus YPL240C, strain hsp82, active compounds read low): 1.02
- normalized growth (S. cerevisiae deletion strains, locus YPL241C, strain CIN2, active compounds read low): 0.989
- normalized growth (S. cerevisiae deletion strains, locus YPR119W, strain clb2, active compounds read low): 0.967
- normalized growth (S. cerevisiae deletion strains, locus YPR141C, strain kar3, active compounds read low): 0.933
- normalized growth (S. cerevisiae deletion strains, locus YPR163C, strain tif3, active compounds read low): 0.965
- normalized growth (S. cerevisiae deletion strains, locus YPR167C, strain met16, active compounds read low): 0.965
- normalized growth (S. cerevisiae deletion strains, strain wtn01, active compounds read low): 0.876 (active)
- normalized growth (S. cerevisiae strains, strain wild type, active compounds read low): 0.978
